This is part of a sample that, as a whole, favours compounds with a hit. Of some 79,000 tested, about 15% had one in any assay. Active and inactive are the calls of the source. Cut-off read from the data, not from the text of the source: active = growth inhibition above about 70%; inactive = the rest.
What was measured:
[1] = NCI Yeast Anticancer Drug Screen. Data for the rad52 strain (AID 147);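 note: 0% = growth of vehicle-treated control cultures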; conditions: S. cerevisiae rad52 mutant growth inhibition, stronger effect = higher value
How it was run: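 Read-out: growth inhibition versus vehicle-treated controls. Cells were a DNA repair-deficient yeast strain treated with compounds.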

[2] = NCI Yeast Anticancer Drug Screen. Data for the wt1 strain (AID 149);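 note: 0% = growth of vehicle-treated wt1 cultures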; conditions: S. cerevisiae wt1 strain (SPY 50644) growth inhibition, stronger effect = higher value
How it was run: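 The wt1 strain was treated with compounds, and growth was compared with vehicle-treated cultures to give inhibition.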

[3] = NCI Yeast Anticancer Drug Screen. Data for the rad50EPP+ strain (AID 151);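 note: 0% = growth of vehicle-treated control cultures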; conditions: S. cerevisiae rad50 mutant strain, stronger effect = higher value
How it was run: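 Growth inhibition read against vehicle controls in rad50EPP+ yeast, a strain altered in DNA damage repair, after compound exposure.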

[4] = NCI Yeast Anticancer Drug Screen. Data for the mgt1 strain (AID 153); conditions: S. cerevisiae mgt1 mutant growth inhibition, stronger effect = higher value
How it was run: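 mgt1 yeast grown with test compound; read-out is growth inhibition versus vehicle-treated cultures.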

[5] = NCI Yeast Anticancer Drug Screen. Data for the rad50 strain (AID 155);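 note: 0% = growth of vehicle-only cultures of the same strain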; conditions: S. cerevisiae rad50 strain growth inhibition, stronger effect = higher value
How it was run: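 Cells are treated with compound, grown, and their growth is then scored against vehicle-only cultures of the same repair-deficient yeast strain.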

[6] = NCI Yeast Anticancer Drug Screen. Data for the mec2-1 strain (AID 157); conditions: S. cerevisiae mec2-1 strain, stronger effect = higher value
How it was run: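 Yeast mec2-1 mutant treated with compound. Readout: growth inhibition vs vehicle controls.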

[7] = NCI Yeast Anticancer Drug Screen. Data for the rad14 strain (AID 159);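 note: 0% = growth of vehicle-treated control cultures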; conditions: S. cerevisiae rad14 strain growth inhibition, stronger effect = higher value
How it was run: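 Readout: yeast growth inhibition, referenced to vehicle-only cultures. Strain bears a defined alteration in DNA damage repair.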

[8] = NCI Yeast Anticancer Drug Screen. Data for the sgs1 mgt1 strain (AID 161);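 note: 0% = growth of cultures given vehicle only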; conditions: S. cerevisiae sgs1 mgt1 strain, stronger effect = higher value
How it was run: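 Test agents were incubated with a DNA-repair-mutant yeast strain. Growth was then read and compared against vehicle-treated controls.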

[9] = NCI Yeast Anticancer Drug Screen. Data for the CLN2oe strain (AID 163);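 note: 0% = growth of vehicle-only control cultures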; conditions: S. cerevisiae CLN2oe strain, stronger effect = higher value
How it was run: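 Read-out: yeast growth inhibition, expressed relative to vehicle-only controls. The strain bears an engineered cell-cycle alteration.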

[10] = NCI Yeast Anticancer Drug Screen. Data for the cln2 rad14 strain (AID 165);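 note: 0% = growth equal to vehicle treated cultures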; conditions: S. cerevisiae cln2 rad14 strain, stronger effect = higher value
How it was run: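 cln2 rad14 yeast strain; compound exposure; growth inhibition read vs vehicle controls.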

[11] = NCI Yeast Anticancer Drug Screen. Data for the bub3 strain (AID 167); conditions: S. cerevisiae bub3 mutant strain, stronger effect = higher value
How it was run: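 Part of a panel of yeast mutants defective in DNA damage repair or cell cycle regulation. Each strain is grown with compound, and inhibition is calculated relative to solvent-treated cultures.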

[12] = NCI Yeast Anticancer Drug Screen. Data for the wt2 strain (AID 169);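 note: 0% = growth of vehicle-treated yeast cultures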; conditions: S. cerevisiae wt2 strain growth inhibition, stronger effect = higher value
How it was run: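 Read-out: growth inhibition versus vehicle-treated control cultures after compound exposure of the yeast strain.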

[13] = NCI Yeast Anticancer Drug Screen. Data for the mlh1 strain (AID 171);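 note: 0% = growth of vehicle-treated control cultures of the same strain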; conditions: S. cerevisiae mlh1 strain growth inhibition, stronger effect = higher value
How it was run: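 Read-out: growth inhibition versus vehicle controls. Strain: engineered yeast with a defined DNA repair or cell cycle defect, compound-treated.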

[14] = NCI Yeast Anticancer Drug Screen. Data for the sgs1 strain (AID 173);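 note: 0% = growth of vehicle-only control cultures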; conditions: S. cerevisiae sgs1 mutant, stronger effect = higher value
How it was run: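 Read-out: yeast growth inhibition relative to vehicle controls, following compound exposure of a strain with a defined DNA repair/cell cycle alteration.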

[15] = NCI Yeast Anticancer Drug Screen. Data for the mlh1 rad18 strain (AID 175); conditions: S. cerevisiae mlh1 rad18 strain growth inhibition, stronger effect = higher value
How it was run: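 Yeast w/ defined DNA-repair lesions; compound exposure; growth vs vehicle controls → % inhibition.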

[16] = NCI Yeast Anticancer Drug Screen. Data for the rad18 strain (AID 177); conditions: S. cerevisiae rad18 mutant growth inhibition, stronger effect = higher value
How it was run: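 Readout: growth inhibition vs vehicle controls. Cells: genetically altered yeast strain, DNA repair defect.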

[17] = at 5.0 µM (retest, dose inferred, filed as 0.5)
[18] = at 50.0 µM (retest, dose inferred, filed as 5.0)

Measured: growth inhibition

Clc1ccccc1C1OC1c1ccccc1Cl (stereo unspecified)
active: [3]; at 100.0 µM 70% | [5]; [18] 100% | [6]; [18] 99% | [8]; [18] 98% | [10]; [18] 99% | [11]; [18] 98% | [15]; [18] 100%
inactive: [1]; at 1.2 µM -29% | [1]; at 3.7 µM -38% | [1]; at 11.0 µM -61% | [1]; at 33.0 µM -18% | [1]; at 100.0 µM -32% | [2]; at 1.2 µM -65% | [2]; at 3.7 µM -49% | [2]; at 11.0 µM -61% | [2]; at 33.0 µM -52% | [2]; at 100.0 µM -26% | [3]; at 1.2 µM -86% | [3]; at 3.7 µM -56% | [3]; at 11.0 µM -40% | [3]; at 33.0 µM 20% | [4]; at 1.2 µM -60% | [4]; at 3.7 µM -90% | [4]; at 11.0 µM -65% | [4]; at 33.0 µM -35% | [4]; at 100.0 µM -27% | [5]; at 1.2 µM -66% | [5]; at 3.7 µM -62% | [5]; [17] 57% | [5]; at 11.0 µM -73% | [5]; at 33.0 µM -51% | [5]; at 50.0 µM 38.6% | [5]; at 100.0 µM 14% | [6]; at 1.2 µM -92% | [6]; at 3.7 µM -86% | [6]; [17] 55% | [6]; at 11.0 µM -94% | [6]; at 33.0 µM -75% | [6]; at 50.0 µM 21.9% | [6]; at 100.0 µM -37% | [7]; at 1.2 µM -46% | [7]; at 3.7 µM -46% | [7]; at 11.0 µM -50% | [7]; at 33.0 µM -43% | [7]; at 100.0 µM -9% | [8]; [17] -17% | [8]; at 50.0 µM 44.9% | [9]; at 1.2 µM -3% | [9]; at 3.7 µM 7% | [9]; at 11.0 µM -1% | [9]; at 33.0 µM -1% | [9]; at 100.0 µM 8% | [10]; [17] 37% | [10]; at 50.0 µM 13.6% | [11]; at 1.2 µM -56% | [11]; at 3.7 µM -53% | [11]; [17] 0% | [11]; at 11.0 µM -47% | [11]; at 33.0 µM -42% | [11]; at 50.0 µM 41.6% | [11]; at 100.0 µM -6% | [12]; at 1.2 µM -49% | [12]; at 3.7 µM -71% | [12]; at 11.0 µM -69% | [12]; at 33.0 µM -46% | [12]; at 100.0 µM -16% | [13]; at 1.2 µM -69% | [13]; at 3.7 µM -69% | [13]; at 11.0 µM -35% | [13]; at 33.0 µM -50% | [13]; at 100.0 µM 24% | [14]; at 1.2 µM -78% | [14]; at 3.7 µM -72% | [14]; at 11.0 µM -81% | [14]; at 33.0 µM -38% | [14]; at 100.0 µM 18% | [15]; [17] 57% | [15]; at 50.0 µM 5% | [16]; at 1.2 µM -59% | [16]; at 3.7 µM -48% | [16]; at 11.0 µM -64% | [16]; at 33.0 µM -48% | [16]; at 100.0 µM 2%

O=C(O)c1cccc(-c2c3ccc(=O)cc-3oc3cc(O)ccc23)c1
active: [1]; at 100.0 µM 85% | [2]; at 33.0 µM 77% | [2]; at 100.0 µM 96% | [4]; at 33.0 µM 80% | [4]; at 100.0 µM 97% | [5]; [17] 90% | [5]; [18] 99% | [5]; at 100.0 µM 90% | [6]; [17] 94% | [6]; at 33.0 µM 84% | [6]; [18] 99% | [6]; at 100.0 µM 96% | [7]; at 33.0 µM 71% | [7]; at 100.0 µM 95% | [9]; at 100.0 µM 96% | [11]; at 33.0 µM 79% | [11]; at 100.0 µM 92% | [12]; at 33.0 µM 76% | [12]; at 100.0 µM 95% | [13]; at 33.0 µM 78% | [13]; at 100.0 µM 93% | [14]; at 33.0 µM 83% | [14]; at 100.0 µM 92% | [15]; [17] 94% | [15]; [18] 99% | [16]; at 33.0 µM 71% | [16]; at 100.0 µM 89%
inactive: [1]; at 1.2 µM -4% | [1]; at 3.7 µM 26% | [1]; at 11.0 µM 23% | [1]; at 33.0 µM 62% | [2]; at 1.2 µM -10% | [2]; at 3.7 µM -5% | [2]; at 11.0 µM 18% | [3]; at 1.2 µM -10% | [3]; at 3.7 µM 3% | [3]; at 11.0 µM 1% | [3]; at 33.0 µM -2% | [3]; at 100.0 µM 25% | [4]; at 1.2 µM 21% | [4]; at 3.7 µM 12% | [4]; at 11.0 µM 43% | [5]; at 1.2 µM 9% | [5]; at 3.7 µM 13% | [5]; at 11.0 µM 22% | [5]; at 33.0 µM 65% | [5]; at 50.0 µM 63.6% | [6]; at 1.2 µM 14% | [6]; at 3.7 µM 14% | [6]; at 11.0 µM 36% | [6]; at 50.0 µM 23.1% | [7]; at 1.2 µM -29% | [7]; at 3.7 µM -20% | [7]; at 11.0 µM 2% | [8]; [17] 0% | [8]; [18] 39% | [8]; at 50.0 µM 54.2% | [9]; at 1.2 µM 11% | [9]; at 3.7 µM -13% | [9]; at 11.0 µM -4% | [9]; at 33.0 µM 61% | [10]; [17] 33% | [10]; [18] 69% | [10]; at 50.0 µM 51% | [11]; at 1.2 µM 10% | [11]; at 3.7 µM 29% | [11]; [17] 53% | [11]; at 11.0 µM 49% | [11]; [18] 69% | [11]; at 50.0 µM 62.9% | [12]; at 1.2 µM -33% | [12]; at 3.7 µM -31% | [12]; at 11.0 µM -1% | [13]; at 1.2 µM -23% | [13]; at 3.7 µM -6% | [13]; at 11.0 µM 39% | [14]; at 1.2 µM 16% | [14]; at 3.7 µM 35% | [14]; at 11.0 µM 44% | [15]; at 50.0 µM 47.8% | [16]; at 1.2 µM -3% | [16]; at 3.7 µM 6% | [16]; at 11.0 µM 41%
